Publication PMC7819943, “Rice protein-binding microarrays: a tool to detect cis-acting elements near promoter regions in rice”
Over roughly 35,000 sequences, “fluorescence intensity (a.u.)” has its median near 10,000; the highest 2% begin near 52,000. This is one part of a sample in which the highest values are shown more often than they occur.

biological target: T1, OsWOX13 (Oryza sativa, UniProt Q5QMM3 1-267); test: protein-binding microarray (RPBM); PBS, 2% BSA, 51.3 ng/ul salmon testes DNA, 50 uM zinc acetate, 200 nM TF, 25 C, 1 h; high values mean tight binding; details: protein: recombinant; tags: N-terminal polyhistidine and DsRed monomer fusion (pET32a); label: CyDye5-dUTP incorporated in the synthesized complementary strand; 3' TTTTT single-stranded linker to array surface; dsDNA, one strand shown
T1 sequence: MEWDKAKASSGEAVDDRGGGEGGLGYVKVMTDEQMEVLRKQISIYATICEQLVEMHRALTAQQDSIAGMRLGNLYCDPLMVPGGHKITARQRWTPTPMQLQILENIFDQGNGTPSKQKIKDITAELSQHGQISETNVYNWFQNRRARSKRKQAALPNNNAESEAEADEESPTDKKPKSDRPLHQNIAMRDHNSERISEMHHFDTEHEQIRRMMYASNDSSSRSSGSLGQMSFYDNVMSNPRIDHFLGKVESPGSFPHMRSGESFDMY
How it was run: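 A custom Agilent array was converted to double-stranded form by primer extension with Cy5-dUTP and blocked with 2% BSA. Protein at 200 nM in PBS with 2% BSA, salmon testes DNA and 50 µM zinc acetate was applied for 1 h at 25 °C, followed by washing. The proteins were polyhistidine–DsRed N-terminal fusions of transcription factors, expressed in E. coli BL21-CodonPlus and Ni–NTA-purified. The binding signal is per-feature fluorescence intensity (arbitrary units) from an Axon 4000B scanner.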

In order of falling binding signal:
1. GCAATCAATCAATCAATCATATATCCATATCAAATTAAGCCGGAGTCACCTAGTGCAG  61800 fluorescence intensity (a.u.)
2. TTGATTGAGATGTGACTGGAAAGGTGTGTCAGTGCAGGCACGGAGTCACCTAGTGCAG  56800 fluorescence intensity (a.u.)
3. GCTACAATAATTAATCAATTAATTAAATTAAATTAAGTGGCGGAGTCACCTAGTGCAG  55300 fluorescence intensity (a.u.)
4. TTAATTAACGCGATTAATTAGCCGCAAATCTCAATCCAGGCGGAGTCACCTAGTGCAG  53200 fluorescence intensity (a.u.)
5. TAAGTAATTAATTAATCAATCAATTAATCAATTATTATCCCGGAGTCACCTAGTGCAG  52600 fluorescence intensity (a.u.)
6. ATTAATTAACAATAATAAGTGATTAATAATTAATTAATCGCGGAGTCACCTAGTGCAG  44200 fluorescence intensity (a.u.)
7. TTGATTGAAATTGGAGATGATGTGACTGAAAAGTTGTGTGCGGAGTCACCTAGTGCAG  41800 fluorescence intensity (a.u.)
8. AATTAATTATCATCATTACCGCAAATTCTCAAAAGTCAGGCGGAGTCACCTAGTGCAG  41200 fluorescence intensity (a.u.)
9. AATGATGATTGATGGGTCATGGCACAAGGACGCTAAACCGCGGAGTCACCTAGTGCAG  40700 fluorescence intensity (a.u.)
10. TCCCAATTAAGTCAATCAGTAATAATAAATAATTATGAACCGGAGTCACCTAGTGCAG  32500 fluorescence intensity (a.u.)
11. TTACATTAGCAATTGATTGCTCTTATTTGACCATGATGTTCGGAGTCACCTAGTGCAG  31500 fluorescence intensity (a.u.)
12. CCCTCCAATCAAATTAACCTCCATATCTCTAGCAATCTGCCGGAGTCACCTAGTGCAG  29800 fluorescence intensity (a.u.)
13. TTTAATCACAAGCAAATCAATTAACTCATCCATACTCATCCGGAGTCACCTAGTGCAG  24200 fluorescence intensity (a.u.)
14. TTAAAAGTTTGATTGAAATTGGAACGATGTGATGGAAAAGCGGAGTCACCTAGTGCAG  22400 fluorescence intensity (a.u.)
15. CGTTTTGTTAAATTAAAATAAATTAACAAGCCCAATTGCACGGAGTCACCTAGTGCAG  22300 fluorescence intensity (a.u.)
16. ATATAATAGCTAATCAAACACTAGTCCGAAGACGTAGTATCGGAGTCACCTAGTGCAG  21700 fluorescence intensity (a.u.)
17. CATCCAATCAGTTTAGACAAGGTAAAGTCTCATTTTCACACGGAGTCACCTAGTGCAG  17800 fluorescence intensity (a.u.)
18. TGATTCAAATGATTGAAGCTTTCCAAAACCTATGAAATTCCGGAGTCACCTAGTGCAG  17700 fluorescence intensity (a.u.)
19. AAGTTTGATTAAAATTGGAACGATGTGATGGAAAAGTTAGCGGAGTCACCTAGTGCAG  17300 fluorescence intensity (a.u.)
20. AATCAAATTGCCACTTAAATCTATTGCCTCAAGTGAACAGCGGAGTCACCTAGTGCAG  16100 fluorescence intensity (a.u.)
21. CCTTAATTACATTGTATATAGTGATGTATGATTTATTTTACGGAGTCACCTAGTGCAG  14700 fluorescence intensity (a.u.)
22. CCCGCTTGAATGGATGGCAATCAACACAAGGAACAGACCGCGGAGTCACCTAGTGCAG  13700 fluorescence intensity (a.u.)
23. CATGAGTAAATCAATCAGGGATGGCAACATTCAGGTTTAGCGGAGTCACCTAGTGCAG  12200 fluorescence intensity (a.u.)
24. AAATTAAATTATACTCAATACACAAGTTTGAATCTGATTCCGGAGTCACCTAGTGCAG  11400 fluorescence intensity (a.u.)
25. GGCTAATTTGGCGAGGTAATACGGTAGTATAGCACGGTTACGGAGTCACCTAGTGCAG  10500 fluorescence intensity (a.u.)
26. TATTCAAATCATTTAAGTAATTATTTATTCTTTTCATATCCGGAGTCACCTAGTGCAG  10000 fluorescence intensity (a.u.)
27. CAGATGTGACTGGTATATATTGAAAGGTGCGAGGCACTGGCGGAGTCACCTAGTGCAG  9620 fluorescence intensity (a.u.)
28. GATCAATTAATATGGAATTTAAAAGTTCAATTAATATGGACGGAGTCACCTAGTGCAG  8910 fluorescence intensity (a.u.)
29. CTGCACAGTTAATTAAAGGAAAACTGGCGAAAACCCGGCACGGAGTCACCTAGTGCAG  8360 fluorescence intensity (a.u.)
30. TTCAATTGATGTTCTTGCTTGCAAGTTGCAACGAGATTTGCGGAGTCACCTAGTGCAG  7920 fluorescence intensity (a.u.)
31. CTCATAACACTTTCCTAATTGCCTCATATGCGGCCTTCCCCGGAGTCACCTAGTGCAG  7620 fluorescence intensity (a.u.)
32. ATAAATTAATCCAGGCGTGATCTCCCGGCGCCCGCACGCGCGGAGTCACCTAGTGCAG  7300 fluorescence intensity (a.u.)
33. GATGATAAATTAAGTCACAATAAATAAATAATAATAATATCGGAGTCACCTAGTGCAG  5820 fluorescence intensity (a.u.)
34. CGTGTGCAGTGCAGTGATGATTGAGAAAGGCCATGCCATACGGAGTCACCTAGTGCAG  3900 fluorescence intensity (a.u.)
35. GTTCGATTGAGATAGCTCTTAACATCAGTGACTTCTAGCCCGGAGTCACCTAGTGCAG  3800 fluorescence intensity (a.u.)
36. CTTGCTGGTACCAATTAACATGGGTATGTTTAATTTGCTGCGGAGTCACCTAGTGCAG  3650 fluorescence intensity (a.u.)
37. CCCTCGCCTGGGCCGATCCCCATACATCCCGCGAGCGCGACGGAGTCACCTAGTGCAG  3440 fluorescence intensity (a.u.)
